# Reference: publication PMC7862700, “An all-to-all approach to the identification of sequence-specific readers for epigenetic DNA modifications on cytosine”
# Tests used:
# Assay in all cases: DAPPL (digital affinity profiling via proximity ligation, sequencing); 10 mM Tris-HCl pH 7.5, 50 mM NaCl, 1 mM DTT, 4% glycerol, room temperature, 30 min; GST-TFs on glutathione beads, 16-mer random dsDNA library, 0.1% formaldehyde crosslink after washing; high values mean tight binding
# Conditions in all cases: protein: recombinant; tags: N-terminal GST; dsDNA, one strand shown
# ERG = molecular target: T1, ERG (Homo sapiens, UniProt P11308 1-479)
# T1 sequence: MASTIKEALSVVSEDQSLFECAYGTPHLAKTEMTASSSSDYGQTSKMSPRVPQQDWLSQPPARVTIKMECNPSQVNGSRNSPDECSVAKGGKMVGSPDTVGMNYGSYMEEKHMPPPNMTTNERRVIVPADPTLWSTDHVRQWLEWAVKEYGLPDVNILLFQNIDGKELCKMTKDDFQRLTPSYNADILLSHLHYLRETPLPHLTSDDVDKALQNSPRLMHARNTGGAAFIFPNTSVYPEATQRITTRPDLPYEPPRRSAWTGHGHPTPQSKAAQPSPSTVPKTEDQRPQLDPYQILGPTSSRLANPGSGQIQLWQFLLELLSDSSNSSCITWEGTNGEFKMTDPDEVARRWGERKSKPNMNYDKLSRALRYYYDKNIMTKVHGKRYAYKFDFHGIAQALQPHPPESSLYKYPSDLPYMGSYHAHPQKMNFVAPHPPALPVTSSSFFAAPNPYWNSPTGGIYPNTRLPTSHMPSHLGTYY
# Procedure, shortened: (§1)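 Binding signal is each hexamer's read frequency for a factor divided by its frequency in the tag-only sample. The factors were GST-fused human transcription factors from yeast, captured on glutathione beads, DNA-barcoded and pooled with that sample. Pools were incubated with 200 nmole of a random double-stranded 16-mer DNA library in Tris/NaCl/DTT/glycerol buffer at room temperature for 30 min, then washed, crosslinked with 0.1% formaldehyde, proximity-ligated with BsaI/T4 ligase (1 h, 37 °C), PCR-amplified and sequenced on an Illumina NextSeq500.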
# ELF1 = ELF1 (Homo sapiens, UniProt P32519 1-619)
# Sequence of ELF1 (P32519 whole entry): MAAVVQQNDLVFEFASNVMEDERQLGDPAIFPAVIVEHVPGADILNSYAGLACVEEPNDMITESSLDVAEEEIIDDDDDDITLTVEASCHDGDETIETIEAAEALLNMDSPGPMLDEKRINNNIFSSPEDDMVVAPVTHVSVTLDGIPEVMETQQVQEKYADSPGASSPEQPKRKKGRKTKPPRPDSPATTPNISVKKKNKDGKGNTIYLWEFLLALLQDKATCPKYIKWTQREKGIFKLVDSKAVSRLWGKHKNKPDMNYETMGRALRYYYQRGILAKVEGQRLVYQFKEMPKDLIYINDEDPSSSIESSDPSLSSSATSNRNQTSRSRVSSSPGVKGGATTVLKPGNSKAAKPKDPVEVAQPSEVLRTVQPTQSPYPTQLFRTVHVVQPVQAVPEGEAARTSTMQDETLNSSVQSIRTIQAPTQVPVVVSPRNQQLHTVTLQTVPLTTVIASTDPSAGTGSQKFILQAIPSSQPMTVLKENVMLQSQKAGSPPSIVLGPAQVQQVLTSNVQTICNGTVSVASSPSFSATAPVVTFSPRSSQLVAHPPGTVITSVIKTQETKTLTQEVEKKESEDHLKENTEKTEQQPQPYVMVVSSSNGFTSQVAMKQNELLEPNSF
# Procedure, shortened: as §1
# EHF = molecular target: T2, EHF (Homo sapiens, UniProt Q9NZC4 1-300)
# T2 sequence: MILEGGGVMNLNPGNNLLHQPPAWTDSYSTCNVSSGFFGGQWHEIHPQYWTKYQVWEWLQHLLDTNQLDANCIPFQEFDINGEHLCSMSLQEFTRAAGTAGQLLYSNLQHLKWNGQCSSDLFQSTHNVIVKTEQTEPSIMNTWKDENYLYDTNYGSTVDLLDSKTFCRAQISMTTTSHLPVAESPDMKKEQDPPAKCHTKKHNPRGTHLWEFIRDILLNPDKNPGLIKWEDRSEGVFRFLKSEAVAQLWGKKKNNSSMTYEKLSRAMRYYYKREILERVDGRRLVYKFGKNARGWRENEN
# Procedure, shortened: as §1
# SPIB = SPIB (Homo sapiens, UniProt Q01892 1-262)
# Sequence of SPIB (Q01892 whole entry): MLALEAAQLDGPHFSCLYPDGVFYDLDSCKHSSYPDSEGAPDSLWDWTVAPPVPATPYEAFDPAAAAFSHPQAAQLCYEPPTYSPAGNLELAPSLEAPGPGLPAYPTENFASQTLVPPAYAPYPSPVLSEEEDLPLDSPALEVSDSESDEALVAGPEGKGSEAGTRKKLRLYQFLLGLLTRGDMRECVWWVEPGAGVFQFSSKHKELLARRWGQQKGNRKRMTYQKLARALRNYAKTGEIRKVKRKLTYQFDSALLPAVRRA
# Procedure, shortened: as §1
# SPIC = molecular target: T3, SPIC (Homo sapiens, UniProt Q8N5J4 1-248)
# T3 sequence: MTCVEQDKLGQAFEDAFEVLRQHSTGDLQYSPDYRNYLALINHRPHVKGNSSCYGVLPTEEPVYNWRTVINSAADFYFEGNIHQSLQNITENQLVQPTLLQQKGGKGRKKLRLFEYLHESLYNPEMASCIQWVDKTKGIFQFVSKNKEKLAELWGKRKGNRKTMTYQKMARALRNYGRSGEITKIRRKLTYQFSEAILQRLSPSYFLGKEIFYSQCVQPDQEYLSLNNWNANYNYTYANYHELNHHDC
# Procedure, shortened: as §1
# ELF4 = ELF4 (Homo sapiens, UniProt Q99607 1-663)
# Sequence of ELF4 (Q99607 whole entry): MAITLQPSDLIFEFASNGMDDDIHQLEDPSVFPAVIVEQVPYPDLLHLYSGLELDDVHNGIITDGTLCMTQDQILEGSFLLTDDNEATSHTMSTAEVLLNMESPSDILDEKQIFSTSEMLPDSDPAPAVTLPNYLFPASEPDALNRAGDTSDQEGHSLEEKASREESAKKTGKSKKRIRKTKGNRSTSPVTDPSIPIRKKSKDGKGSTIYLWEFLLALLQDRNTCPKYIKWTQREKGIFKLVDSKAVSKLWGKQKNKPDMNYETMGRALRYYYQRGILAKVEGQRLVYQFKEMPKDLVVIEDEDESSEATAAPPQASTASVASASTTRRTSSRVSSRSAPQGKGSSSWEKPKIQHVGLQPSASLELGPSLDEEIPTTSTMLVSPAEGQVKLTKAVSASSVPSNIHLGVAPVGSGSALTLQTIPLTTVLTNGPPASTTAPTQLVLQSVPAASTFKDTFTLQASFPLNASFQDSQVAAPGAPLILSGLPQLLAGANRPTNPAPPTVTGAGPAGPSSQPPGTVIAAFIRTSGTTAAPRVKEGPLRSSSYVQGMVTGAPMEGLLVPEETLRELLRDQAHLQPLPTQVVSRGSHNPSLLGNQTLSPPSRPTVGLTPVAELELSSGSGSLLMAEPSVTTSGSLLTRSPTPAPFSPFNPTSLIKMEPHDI
# Procedure, shortened: as §1
# ETV2 = molecular target: T4, ETV2 (Homo sapiens, UniProt O00321 1-342)
# T4 sequence: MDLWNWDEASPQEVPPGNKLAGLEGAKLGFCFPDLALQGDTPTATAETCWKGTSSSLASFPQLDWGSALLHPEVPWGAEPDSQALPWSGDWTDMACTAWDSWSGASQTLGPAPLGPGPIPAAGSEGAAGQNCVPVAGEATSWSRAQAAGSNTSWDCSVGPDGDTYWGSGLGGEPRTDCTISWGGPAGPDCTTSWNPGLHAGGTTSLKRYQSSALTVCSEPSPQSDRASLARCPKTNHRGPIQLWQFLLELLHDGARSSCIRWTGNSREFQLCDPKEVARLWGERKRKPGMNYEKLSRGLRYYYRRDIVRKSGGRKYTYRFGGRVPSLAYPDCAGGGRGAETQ
# Procedure, shortened: as §1
# ELF3 = molecular target: T5, ELF3 (Homo sapiens, UniProt P78545 1-371)
# T5 sequence: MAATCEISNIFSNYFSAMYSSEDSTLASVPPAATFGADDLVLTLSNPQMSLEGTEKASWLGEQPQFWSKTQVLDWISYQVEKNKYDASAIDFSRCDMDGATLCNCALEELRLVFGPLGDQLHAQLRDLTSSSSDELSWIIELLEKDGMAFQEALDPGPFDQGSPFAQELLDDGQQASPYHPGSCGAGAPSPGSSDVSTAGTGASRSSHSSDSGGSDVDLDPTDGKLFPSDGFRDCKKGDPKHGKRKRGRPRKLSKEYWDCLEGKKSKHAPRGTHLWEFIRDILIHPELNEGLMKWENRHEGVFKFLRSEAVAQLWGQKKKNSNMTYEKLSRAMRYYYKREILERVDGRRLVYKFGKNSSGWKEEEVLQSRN
# Procedure, shortened: as §1
# ETV1 = ETV1 (Homo sapiens, UniProt P50549 1-477)
# Sequence of ETV1 (P50549 whole entry): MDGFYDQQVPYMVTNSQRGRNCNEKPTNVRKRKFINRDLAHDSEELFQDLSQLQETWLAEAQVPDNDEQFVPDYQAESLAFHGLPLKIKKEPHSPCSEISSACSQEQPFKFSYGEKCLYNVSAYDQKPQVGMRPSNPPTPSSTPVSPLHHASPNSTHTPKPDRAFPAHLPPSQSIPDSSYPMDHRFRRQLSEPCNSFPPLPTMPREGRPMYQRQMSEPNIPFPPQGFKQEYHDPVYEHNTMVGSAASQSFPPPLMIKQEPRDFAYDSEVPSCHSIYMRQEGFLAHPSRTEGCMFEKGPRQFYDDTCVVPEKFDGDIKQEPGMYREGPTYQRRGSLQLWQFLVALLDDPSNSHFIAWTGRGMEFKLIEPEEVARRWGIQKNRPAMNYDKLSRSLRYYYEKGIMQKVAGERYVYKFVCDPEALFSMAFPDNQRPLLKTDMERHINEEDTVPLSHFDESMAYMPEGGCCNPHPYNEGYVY
# Procedure, shortened: as §1
# ERF = molecular target: T6, ERF (Homo sapiens, UniProt P50548 1-548)
# T6 sequence: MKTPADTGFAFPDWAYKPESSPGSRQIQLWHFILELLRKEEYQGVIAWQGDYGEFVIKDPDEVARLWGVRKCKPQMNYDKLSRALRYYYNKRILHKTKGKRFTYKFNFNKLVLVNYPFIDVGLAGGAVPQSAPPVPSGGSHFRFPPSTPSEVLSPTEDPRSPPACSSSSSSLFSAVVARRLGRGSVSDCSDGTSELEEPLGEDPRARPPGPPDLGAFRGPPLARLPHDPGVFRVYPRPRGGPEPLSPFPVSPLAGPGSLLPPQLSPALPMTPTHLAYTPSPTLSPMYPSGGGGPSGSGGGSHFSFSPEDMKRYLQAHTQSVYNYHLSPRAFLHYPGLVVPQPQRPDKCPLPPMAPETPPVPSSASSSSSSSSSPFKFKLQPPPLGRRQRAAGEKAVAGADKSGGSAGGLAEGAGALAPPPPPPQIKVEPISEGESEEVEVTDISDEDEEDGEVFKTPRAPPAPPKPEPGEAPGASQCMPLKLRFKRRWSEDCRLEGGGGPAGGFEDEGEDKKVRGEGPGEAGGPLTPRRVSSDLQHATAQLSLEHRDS
# Procedure, shortened: as §1
# ETV3L = molecular target: T7, ETV3L (Homo sapiens, UniProt Q6ZN32 1-361)
# T7 sequence: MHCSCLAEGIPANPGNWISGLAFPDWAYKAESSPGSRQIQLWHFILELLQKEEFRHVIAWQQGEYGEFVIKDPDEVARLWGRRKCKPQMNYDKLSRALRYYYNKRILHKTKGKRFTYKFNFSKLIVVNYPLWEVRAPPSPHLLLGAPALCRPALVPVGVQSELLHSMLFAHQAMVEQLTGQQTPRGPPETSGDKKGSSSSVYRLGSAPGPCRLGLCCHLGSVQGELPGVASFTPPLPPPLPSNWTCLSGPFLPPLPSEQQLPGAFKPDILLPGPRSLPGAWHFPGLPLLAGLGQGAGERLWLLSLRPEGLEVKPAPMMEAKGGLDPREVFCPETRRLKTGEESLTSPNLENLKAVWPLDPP
# Procedure, shortened: as §1
# ETS2 = molecular target: T8, ETS2 (Homo sapiens, UniProt P15036 1-469)
# T8 sequence: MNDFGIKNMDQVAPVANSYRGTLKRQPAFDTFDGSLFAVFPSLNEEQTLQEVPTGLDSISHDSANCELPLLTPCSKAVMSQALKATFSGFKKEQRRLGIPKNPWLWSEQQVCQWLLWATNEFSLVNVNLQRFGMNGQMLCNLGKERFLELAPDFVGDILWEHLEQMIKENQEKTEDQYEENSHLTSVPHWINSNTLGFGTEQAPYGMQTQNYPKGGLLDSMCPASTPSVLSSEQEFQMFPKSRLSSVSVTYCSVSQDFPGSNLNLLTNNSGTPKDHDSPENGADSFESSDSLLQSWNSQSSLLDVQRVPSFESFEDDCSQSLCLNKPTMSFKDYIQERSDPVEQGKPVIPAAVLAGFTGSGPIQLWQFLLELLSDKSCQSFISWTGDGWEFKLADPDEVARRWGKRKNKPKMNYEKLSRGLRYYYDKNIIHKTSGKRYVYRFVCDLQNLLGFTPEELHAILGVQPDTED
# Procedure, shortened: as §1
# SPDEF = molecular target: T9, SPDEF (Homo sapiens, UniProt O95238 1-335)
# T9 sequence: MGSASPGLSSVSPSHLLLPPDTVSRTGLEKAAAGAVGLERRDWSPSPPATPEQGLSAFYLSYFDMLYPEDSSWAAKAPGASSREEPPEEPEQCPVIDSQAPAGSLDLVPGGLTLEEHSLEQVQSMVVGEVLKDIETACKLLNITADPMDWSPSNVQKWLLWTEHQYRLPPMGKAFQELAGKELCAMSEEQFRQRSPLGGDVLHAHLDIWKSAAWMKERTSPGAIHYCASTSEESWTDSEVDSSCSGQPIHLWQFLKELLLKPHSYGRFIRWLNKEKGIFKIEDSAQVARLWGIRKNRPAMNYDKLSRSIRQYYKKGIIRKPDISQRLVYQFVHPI
# Procedure, shortened: as §1
# ELF5 = molecular target: T10, ELF5 (Homo sapiens, UniProt Q9UKW6-2 1-255)
# T10 sequence: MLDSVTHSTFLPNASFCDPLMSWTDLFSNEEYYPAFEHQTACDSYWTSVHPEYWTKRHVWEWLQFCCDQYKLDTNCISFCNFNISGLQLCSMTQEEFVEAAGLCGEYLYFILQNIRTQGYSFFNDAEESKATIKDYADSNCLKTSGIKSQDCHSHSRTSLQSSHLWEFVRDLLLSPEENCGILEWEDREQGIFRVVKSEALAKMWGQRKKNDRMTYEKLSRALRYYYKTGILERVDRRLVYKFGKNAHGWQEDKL
# Procedure, shortened: as §1
# ETV3 = molecular target: T11, ETV3 (Homo sapiens, UniProt P41162-2 1-143)
# T11 sequence: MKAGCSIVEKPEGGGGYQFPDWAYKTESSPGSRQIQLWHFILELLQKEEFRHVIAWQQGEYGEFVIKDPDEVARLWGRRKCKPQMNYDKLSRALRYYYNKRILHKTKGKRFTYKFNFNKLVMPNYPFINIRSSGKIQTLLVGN
# Procedure, shortened: as §1
sequence,measurement,setting,value
GTGTCT,binding signal,ERG,"1.1 fold enrichment (6-mer frequency, TF over GST control)"
same,binding signal,ELF1,"1.06 fold enrichment (6-mer frequency, TF over GST control)"
same,binding signal,EHF,"1.06 fold enrichment (6-mer frequency, TF over GST control)"
same,binding signal,SPIB,"1.03 fold enrichment (6-mer frequency, TF over GST control)"
same,binding signal,SPIC,"1.16 fold enrichment (6-mer frequency, TF over GST control)"
same,binding signal,ELF4,"1.02 fold enrichment (6-mer frequency, TF over GST control)"
same,binding signal,ETV2,"1.15 fold enrichment (6-mer frequency, TF over GST control)"
same,binding signal,ELF3,"1 fold enrichment (6-mer frequency, TF over GST control)"
same,binding signal,ETV1,"1.09 fold enrichment (6-mer frequency, TF over GST control)"
same,binding signal,ERF,"1.06 fold enrichment (6-mer frequency, TF over GST control)"
same,binding signal,ETV3L,"1.09 fold enrichment (6-mer frequency, TF over GST control)"
same,binding signal,ETS2,"1.03 fold enrichment (6-mer frequency, TF over GST control)"
same,binding signal,SPDEF,"1.09 fold enrichment (6-mer frequency, TF over GST control)"
same,binding signal,ELF5,"1.13 fold enrichment (6-mer frequency, TF over GST control)"
same,binding signal,ETV3,"1.02 fold enrichment (6-mer frequency, TF over GST control)"
